Sampled rows, rich in hits. Any-hit rate of the full collection: about 19%.
HT1080 IDH1KD tx: HT-1080 IDH1 knockdown cell toxicity (counter line); HT-1080 IDH1 knockdown viability, ATP luminescence, 48 h; Potency, µM (highest dose often 46.1 µM), without a hit: at the highest dose activity, negative = toxicity, hits mostly cytotoxic; hit rate 2% among 360,000; AID 686971;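 note: 0% = DMSO wells and -100% = cell-free medium wells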
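CellTiter-Glo luminescence after 48 h compound exposure at 37 degrees C of IDH1-knockdown HT-1080 cells in 5% FBS RPMI. %Activity scaled between DMSO wells and cell-free media wells, with curves fitted and assigned curve classes.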
KB-3-1 cytotox: kills parental KB-3-1 adenocarcinoma cells. KB-3-1 viability, CellTiter-Glo ATP luminescence, 72 h. AID 1347075. Potency, µM (titrated, usually from 46.1 µM), usual class: cytotoxic. hit rate 1.4% among 400,000; note: nearly all actives have a fitted effect of over 60% in size
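Cytotoxicity in the drug-sensitive parental line KB-3-1 was scored as loss of CellTiter-Glo luminescence following 72 h incubation with compound. Values come from curve fitting of normalized concentration-response data.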
KB-V1 MDR tox: KB-V1 MDR subline cytotoxicity; KB-V1 MDR cells viability, CellTiter-Glo, 72 h; Potency, µM (top dose mostly 46.1 µM), most hits filed as cytotoxic; hit rate 3.4% among 400,000; note: nearly all actives have a fitted effect of over 60% in size
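In this primary screen, KB-V1 cells overexpressing P-gp are incubated with library compounds (lowest to highest concentration) for 72 h at 37 degrees C before a luminescent ATP viability read.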
DT40 TDP1 no CPT: qHTS for Inhibitors of human tyrosyl-DNA phosphodiesterase 1 (TDP1): qHTS in cells in absence of CPT; DT40 Tdp1-/- hTDP1 cells, no CPT, ATP luminescence, 48 h; Potency, µM (doses to about 46.2 µM), without a hit: at the highest dose activity change, negative = growth inhibition, usual class: inhibitors; hit rate 15% among 420,000; AID 686978, 2013; note: nearly all actives have a fitted effect of over 55% in size
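A cellular qHTS used chicken DT40 cells lacking endogenous Tdp1 but carrying stably transfected human TDP1. Compounds were applied without camptothecin, and cell growth kinetics were judged by ATP-dependent luminescence after ≥48 hr.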
DT40 TDP1 CPT: DT40-hTDP1 cell growth loss with CPT. chicken DT40 Tdp1-/-;hTDP1 cells + 20 nM CPT, ATP luminescence, 48 h. AID 686979. Potency, µM (series often up to 46.2 µM), without a hit: at the top dose activity change, negative = growth inhibition, usual class: inhibitors. hit rate 12% among 420,000; note: nearly all actives have a fitted effect of over 55% in size
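Chicken DT40 Tdp1-/- cells stably complemented with human TDP1 were seeded at 400 cells/well in medium containing 20 nM camptothecin, exposed to pin-transferred compounds, and grown at 37 °C for at least 48 hr. Viability was read as ATP luminescence.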
HT1080NT lethal: kills 2HG-producing HT-1080-NT fibrosarcoma cells; HT-1080-NT fibrosarcoma viability, CellTiter-Glo ATP luminescence, 48 h; Potency, µM (highest dose often 46.1 µM), without a hit: at the top dose activity, negative = less viability, most hits filed as cytotoxic; hit rate 1.6% among 360,000; AID 686970;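 note: NT is the 2HG producing partner of a matched IDH1 knockdown line; 0% = DMSO-treated cells and -100% = media-only wells without cells; nearly all actives have a fitted effect of over 55% in size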
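HT-1080-NT fibrosarcoma cells (2HG-overproducing), 750 cells/well in RPMI with 5% FBS, dosed after 2 h and incubated 48 h at 37C. CellTiter-Glo luminescence normalized to DMSO and no-cell wells; concentration-response curves fitted and classed.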
* hit, by the source's call; i = inactive; ? = inconclusive; nt = no result given; [ ] = remark or other dose. Calls come from the whole dose curve; as a rule, active = well fitted curve in the direction sought with a large enough effect; inconclusive = small, poorly fitted or top-dose-only effect, or another doubt; inactive = no such curve, though single readings can be large; an effect the other way counts as inactive or inconclusive. Unless noted, % is set by controls: 0 for no effect and ±100 for the full control effect; potency is the fitted concentration of half-maximal effect.

SMILES	HT1080 IDH1KD tx	KB-3-1 cytotox	KB-V1 MDR tox	DT40 TDP1 no CPT	DT40 TDP1 CPT	HT1080NT lethal
CC(C)[C@H](NC(=O)N1c2ccccc2NC(=O)[C@@H]1C(C)C)C(=O)N[C@@H](Cc1c[nH]c2ccccc12)C(=O)O	10%	i	i	-3%	-6%	11%
O=C(/C=C/c1ccccc1)NC(=S)Nc1ccccc1O	-13%	i	i	21µM*	?	-8%
Cc1cc(C)c2c(N)c3ccccc3nc2n1	?	i	?	23µM*	?	?
CCNC(=O)c1c(NC(=O)Cc2coc3cc(C)cc(C)c23)sc2c1CCCC2	nt	i	i	-27%	-17%	nt
CCC(=O)c1ccccc1OCCCN1CCC(Cc2ccccc2)CC1	?	?	?	?	?	18µM*
CCC[C@@H](CN1CCC[C@H]1CN1C(N)=NC[C@@H]1Cc1ccccc1)N1C[C@@H]([C@H](C)CC)N(CCCC2CCCC2)C1=N	?	?	i	8.2µM*	10µM*	?
c1csc(C2Nc3ccccc3-c3nc4ccccc4n32)c1 (centres undefined)	5%	i	?	?	16µM*	6%
FC(F)(F)c1nc2nc(Cl)c(Cl)nc2[nH]1	-20%	?	i	21µM*	?	-17%
CC(=O)Nc1ccccc1-c1nc(CNC(=O)c2ccc(C)cc2)c(C)o1	nt	nt	nt	?	-3%[9.04 µM]	nt
O=C(OCc1ccc(O)cc1)c1c(-c2ccsc2)oc2ccc(N3CCOCC3)cc12	?	?	?	13µM*	18µM*	?
COc1ccc(-n2c(CCc3ccccc3)nnc2SCC(=O)c2ccccc2)cc1	-4%	?	9.2µM*	?	?	-2%
COc1ccc(-c2csc(Cc3nnc(N4CCOCC4)n3-c3ccccc3)n2)cc1	1%	i	18µM*	?	?	12%
Cc1sc2ncnc(N3CCC(C(=O)NCC(=O)Nc4ccc(F)c(F)c4)CC3)c2c1C	-21%	nt	nt	?	?	-17%
CC(=O)N1CCSc2ccc(S(=O)(=O)Nc3cccc(C)c3)cc21	-23%	i	?	13µM*	18µM*	-7%
COc1cccc(NC(=O)c2oc3ccccc3c2NC(C)=O)c1	-14%	?	?	-18%	2%	11%
CCCn1c(=N)c(C(=O)NC2CCCC2)cc2c(=O)n3cccc(C)c3nc21	-1%	i	?	12µM*	?	0%
CCN(CC)c1ccc(S(=O)(=O)N2CCOCC2)cc1NC(=O)COC(=O)/C=C/c1ccc(O)c(OC)c1	-7%	i	i	21µM*	?	2%
CCOC(=O)c1cccnc1SCC(=O)NCc1ccccc1	4%	i	i	-11%	1%	13%
O=C(NCC1(c2ccccc2)CCCC1)c1ccc(Br)cc1	8%	i	i	?	?	16%
Cc1ccc(NC(=O)c2cc(S(=O)(=O)N3CCOCC3)ccc2F)c(C)c1	-17%	i	13µM*	-16%	-17%	13%
O=C(NCc1ccc(F)cc1)c1cc(C2CCCCN2C(=O)c2ccccc2)on1 (centres undefined)	-3%	i	i	?	?	-19%
CC1CCCC(NC(=O)COC(=O)CCC2CCCC2)C1C (centres undefined)	12%	i	?	-2%	8%	8%
COc1ccc(OC2C(=O)N(Cc3ccc(F)cc3)C2c2ccc(OC)c(OC)c2)cc1 (centres undefined)	-32%	i	?	-12%	29µM*	-4%
CCn1c(=O)cc(OCC(=O)NCCC(C)C)c2ccccc21	10%	i	i	?	29µM*	10%
Cc1cccc(/C=C\c2ccccc2)n1	nt	nt	nt	-72%	?	nt
SMILES	HT1080 IDH1KD tx	KB-3-1 cytotox	KB-V1 MDR tox	DT40 TDP1 no CPT	DT40 TDP1 CPT	HT1080NT lethal
CN(Cc1ccc(Cl)cc1)C(=O)c1cc(S(=O)(=O)N2CCOCC2)ccc1N1CCCC1	0%	i	?	?	?	0%
CCCCCC[C@@H](CCC)C(=O)O	nt	nt	nt	-3%	13%	nt
COC(=O)C1C(=O)CC(C)(O)C(C(=O)OC)C1/C=C/c1ccccc1 (centres undefined)	14%	i	i	-23%	10%	10%
Cc1ccc(C)c(N2CCN(C(=O)CCC(=O)Nc3nnc(CC(C)C)s3)CC2)c1	18%	i	i	-3%	?	9%
COc1ccc(NC(=O)N(C)C[C@H]2OCCCC[C@H](C)Oc3ccc(NC(=O)Nc4ccc5c(c4)OCO5)cc3C(=O)N([C@@H](C)CO)C[C@@H]2C)cc1	-8%	i	i	?	21µM*	-6%
O=C(Nc1ccccc1)/C(=C\c1ccc(F)cc1)NC(=O)c1ccco1	13%	i	i	-1%	4%	12%
CC(C)Cn1c(N)c(C(=O)COC(=O)c2ccc(O)cc2)c(=O)n(C)c1=O	5%	?	?	?	-20%	1%
CC(C)N1CCN(c2cccc(Nc3nn4c(=O)c5ccccc5nc4s3)c2)CC1	nt	i	i	nt	nt	nt
CCc1cc(/C(Cc2csc(C)n2)=N/O)c(O)cc1O	-3%	?	?	23µM*	?	-9%
CCOC(=O)C(CC)n1cnc2c(cnn2-c2ccc(Cl)cc2)c1=O (centres undefined)	-14%	i	?	18µM*	?	-1%
CCCc1cc(=O)[nH]c(SCC(=O)c2c(N)n(C3CC3)c(=O)[nH]c2=O)n1	?	16µM*	i	11%	?	?
COc1ccccc1N(CC(=O)NCc1ccco1)S(=O)(=O)c1ccc(C)cc1	-3%	i	i	-2%	-21%	-3%
CCC[C@H]1CN(c2ccccc2)C(=O)[C@@H]1CC(=O)Nc1ccc(OC)cc1	-5%	i	i	?	?	-8%
CCOCCCn1c(=N)c(S(=O)(=O)c2ccc(C)cc2)cc2c(=O)n3cccc(C)c3nc21	nt	i	?	nt	nt	nt
CCOc1ccccc1NC(=O)Nc1cc(C(=O)NCc2ccc(C)cc2)ccc1N1CCCC1	nt	i	i	8.2µM*	8.2µM*	nt
COc1ccc(OC)c(Nc2nc(-c3cccc([N+](=O)[O-])c3)nc3ccccc23)c1	3%	i	i	-1%	0%	9%
COc1cc(OC)c(-c2nc(-c3ccncc3)no2)cc1OC	3%	i	i	16µM*	?	3%

Source: PubChem
